# Experimental data reported in paper PMC4336329 (PLoS ONE, 2015).
# The campaign covered roughly 310,000 compounds. About 14,000 (4.5%) showed an effect of 50% or more. The effect is printed as a negative number. For the sample, strong results were picked, then their nearest neighbours and some compounds at random.
# Molecular target: human ether-à-go-go-related gene (hERG) potassium channel (human, UniProt Q12809)
# Test: primary screen, population patch clamp on CHO cells stably expressing hERG; higher = less effect of the substance
# 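Also: peak tail current of the secondary pulse compared with the same well before compound.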
# Sequence of human ether-à-go-go-related gene (hERG) potassium channel (Q12809 whole entry, looked up): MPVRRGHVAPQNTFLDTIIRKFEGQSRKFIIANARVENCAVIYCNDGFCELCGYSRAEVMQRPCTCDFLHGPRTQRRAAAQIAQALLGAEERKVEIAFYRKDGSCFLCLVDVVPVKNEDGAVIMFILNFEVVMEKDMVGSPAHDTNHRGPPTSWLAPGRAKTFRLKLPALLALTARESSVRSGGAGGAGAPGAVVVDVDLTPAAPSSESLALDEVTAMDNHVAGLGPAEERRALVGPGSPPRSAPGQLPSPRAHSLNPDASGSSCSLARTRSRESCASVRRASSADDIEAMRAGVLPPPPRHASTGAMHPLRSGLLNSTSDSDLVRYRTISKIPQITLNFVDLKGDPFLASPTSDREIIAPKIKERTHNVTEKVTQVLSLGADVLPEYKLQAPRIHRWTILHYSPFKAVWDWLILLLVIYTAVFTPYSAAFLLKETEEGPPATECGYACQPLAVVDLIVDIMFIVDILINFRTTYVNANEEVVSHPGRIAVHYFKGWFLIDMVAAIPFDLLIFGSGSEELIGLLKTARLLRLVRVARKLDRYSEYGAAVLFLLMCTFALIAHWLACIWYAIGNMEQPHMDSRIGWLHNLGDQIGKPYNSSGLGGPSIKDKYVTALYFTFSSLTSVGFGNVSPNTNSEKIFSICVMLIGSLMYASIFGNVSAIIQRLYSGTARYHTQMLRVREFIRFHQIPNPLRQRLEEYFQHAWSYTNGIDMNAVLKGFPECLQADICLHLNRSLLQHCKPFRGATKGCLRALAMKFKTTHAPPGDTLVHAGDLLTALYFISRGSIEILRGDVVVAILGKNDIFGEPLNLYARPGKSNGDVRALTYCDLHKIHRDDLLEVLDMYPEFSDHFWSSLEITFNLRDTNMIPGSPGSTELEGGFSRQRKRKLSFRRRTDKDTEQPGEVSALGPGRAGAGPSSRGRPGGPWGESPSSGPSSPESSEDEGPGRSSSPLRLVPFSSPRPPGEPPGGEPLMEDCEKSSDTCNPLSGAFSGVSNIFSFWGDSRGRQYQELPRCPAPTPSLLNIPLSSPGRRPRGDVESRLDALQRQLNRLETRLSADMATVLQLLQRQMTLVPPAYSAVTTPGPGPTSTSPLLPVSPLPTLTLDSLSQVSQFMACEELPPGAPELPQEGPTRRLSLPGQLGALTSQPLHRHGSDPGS
row,Structure (SMILES),"hERG current change (%, negative = inhibition) at 10uM"
1,CCN(CC)CCCN=C(C)c1c(O)n(C2CCCCC2)c(=O)[nH]c1=O,-48.7%
2,Brc1ccc(-c2nnc3n2-c2ccccc2CC3)cc1,-41.3%
3,Cc1ccccc1C(=O)Oc1cccc(Nc2ncnc3ccccc23)c1,-3.38%
4,CCc1nn(C(C)C(=O)NCCN2CCN(c3cccc(C)c3C)CC2)c(=O)c2cc3occc3n12 (stereo not shown),-65.3%
5,Cc1cc(C)n2nc(NCc3ccccc3)nc2n1,-9.34%
6,COc1ccc(-c2nnc(SCC(=O)NCc3cccs3)n2CC(C)C)cc1,-15.2%
7,COc1ccc(Nc2nnc(Cc3ccccc3)c(=O)[nH]2)c(OC)c1,3.85%
8,CC(CNC(=O)CCC(=O)N1CCOc2ccccc21)c1ccccc1 (stereo not shown),-9.84%
9,Fc1ccc(N2CCN(Cc3cc4c(cc3Br)OCO4)CC2)cc1,7.74%
10,Cc1[nH]oc(=O)c1N=Nc1ccc2[nH]c(=O)[nH]c2c1,7.93%
11,O=C(Nc1ccc(F)c(Cl)c1)C1CCCN(C2=NS(=O)(=O)c3ccccc32)C1 (stereo not shown),-63%
12,Cc1ccc(NC(=O)Cn2nnc(-c3ccccc3NC(=O)c3cccs3)n2)cc1,21.7%
13,CCOc1ccc(C(=O)Nc2ccc3nc(N4CCN(CC)CC4)cc(C)c3c2)cc1,-23%
14,CCOC(=O)c1nc2cc3n(c(C)c-2c1C)C(C)C(CC)=C3C.Cl (stereo not shown),-66.7%
15,CC[n+]1c(/C=C/N(C)c2ccccc2)sc2ccc(Cl)cc21.[O-][Cl+3]([O-])([O-])[O-],-62.6%
16,O=C(COc1ccc(Cl)cc1)N1CCN(Cc2ccccc2)CC1,-32.9%
17,CCN1CCCC1CN(Cc1cc2cc(C)ccc2[nH]c1=O)C(=O)Nc1ccccc1OC (stereo not shown),-60%
18,COc1ccc(-c2nc3cccc(C)n3c2NCC2CCCO2)cc1O.Cl (stereo not shown),-5.6%
19,CC1CN(C(=O)/C=C/c2ccc(SC(F)F)cc2)CC(C)O1 (stereo not shown),-59.6%
20,COc1ccc(C(=O)N2CCN(c3ccccn3)CC2)cc1[N+](=O)[O-],-14.9%
21,Cc1ccc(S(=O)(=O)NC2OC(=O)C(Cl)=C2Cl)cc1 (stereo not shown),-3.55%
22,CCN(CC)CCCNC(=O)c1ccc2c(Cl)c3c(nc2c1)CCCC3,-48.7%

row,Structure (SMILES),"hERG current change (%, negative = inhibition) at 10uM"
1,CC(=O)c1cccc(OCc2cc(C(=O)NC(C)Cc3cccnc3)no2)c1 (stereo not shown),-6.23%
2,O=C(C(=C1N(Cc2ccc(Cl)nc2)CCN1Cc1ccc(Cl)nc1)[N+](=O)[O-])C(Cl)Cl,-26.6%
3,CCS(=O)(=O)c1ccc(O)c(NC(=O)COc2ccc(OC)cc2)c1,1.82%
4,O=C1CC(c2ccccc2)CC(O)=C1C=NCCN1CCN(C(=O)Nc2ccccc2)CC1 (stereo not shown),-64.4%
5,NS(=O)(=O)c1ccc(NC(=O)c2c(Cl)cccc2Cl)cc1,9.38%
6,COc1ccc(N2CSC3=C(C#N)C(c4ccc(OC)c(OC)c4)CC(=O)N3C2)c(OC)c1 (stereo not shown),-47.5%
7,CCOc1ccc2nc(N3CCCC(C(=O)NCCCN4CC(C)CC(C)C4)C3)sc2c1 (stereo not shown),-48.8%
8,CC1(O)CCN2C(=O)CCc3cccc1c32 (stereo not shown),-9.44%
9,COc1ccc2[nH]c(C)c(C(=O)CN3CCN(C/C=C/c4ccccc4)CC3)c2c1,-25.8%
10,NCCCN1CCN(c2ccccc2)CC1,-8.45%
11,COc1ccc2ccccc2c1CNc1nnnn1C,17.9%
12,COc1ccccc1N1CCN(C2CCN(C(=O)COc3cccc(C)c3)CC2)CC1.O=C(O)C(=O)O,-67.8%
13,O=C(Nc1ccc(S(=O)(=O)N2CCN(c3ccccc3)CC2)cc1)c1cccs1,8.53%
14,NC(=O)C1CCN(CC(=O)Nc2ccccc2C(=O)NC2CC2)CC1,1.42%
15,CCCOc1ccc(CSC2=NCCN2)cc1[N+](=O)[O-],-66.7%
16,O=C1CC(N(O)c2ccccc2)C(=O)N1c1cc(Cl)cc(Cl)c1 (stereo not shown),16.2%
17,O=C(Nc1ccccc1Cl)N1CCN(c2ccc3nncn3n2)CC1,-23.2%
18,Nc1cc(=O)[nH]c(SCc2csc(-c3ccccc3)n2)n1,-3.63%
19,Cc1nn(CC#N)c(=O)n1-c1ccccc1F,10.8%
20,OCCC1CN(Cc2cccn2-c2nccs2)CCN1C1CCCCC1 (stereo not shown),-37.8%
21,O=C(NCCN1CCCCC1)c1cc(Cl)ccc1Cl,1.65%
22,COc1ccc(C(=O)N2CCC(C(=O)Nc3ccc4c(c3)OCCO4)CC2)cc1,-44.2%

row,Structure (SMILES),"hERG current change (%, negative = inhibition) at 10uM"
1,Cn1cccc1C(=O)c1cccc([N+](=O)[O-])c1,-52.9%
2,COc1ccc(C(CC(=O)N2CCC3(CC2)OCCO3)NS(=O)(=O)c2ccc(F)cc2)cc1 (stereo not shown),-2.22%
3,CCn1cc(C(=O)O)c(=O)c2cc(F)c(N3CCN(C(=S)NC(=O)c4ccccc4)CC3)cc21,13.7%
4,CC(C)NCCCOc1ccc(C(C)(C)c2ccccc2)cc1.O=C(O)C(=O)O,7.21%
5,O=C(Cc1ncn[nH]1)NCCc1ccccc1,-3.77%
6,NS(=O)(=O)c1cc2c(cc1Cl)NCNS2(=O)=O,-12.3%
7,O=C(c1ccco1)N1CCCC(c2nc3c(nnn3Cc3ccccc3)c(=O)[nH]2)C1 (stereo not shown),-8.47%
8,COc1ccc(OC)c(/C=N/NC(=O)CCc2n[nH]c(=O)[nH]c2=O)c1,4.8%
9,CCCC1CCC(c2nc(-c3cccnc3)no2)CC1 (stereo not shown),2.03%
10,CCCCn1c(C)c(C(=O)OCC)c2c(CN3CCCC3)c(O)ccc21,-72%
11,CCOC(=O)C1=C(C)OC(N)=C(C#N)C1c1cc2ccccc2nc1N1CCCCC1 (stereo not shown),6.3%
12,CCN1CCN(C(c2cccs2)C(C)NC(=S)Nc2cc(C)ccc2C)CC1 (stereo not shown),-68.5%
13,CC(C)Sc1nc2c(cnn2-c2ccc(Cl)cc2)c(=O)[nH]1,26.2%
14,N#Cc1cccc(NC(=O)CCn2ccnc2)c1,2.87%
15,COc1cccc(C(=O)NCCS(=O)(=O)NCc2cccnc2)c1,8.66%
16,CC(C)(C)c1ccc(-n2ncc3c2CCCC3NC(=O)C2(C(N)=O)CC2)cc1 (stereo not shown),-29.1%
17,CCCN(CC(=O)Nc1ccccc1C)C(=O)CCl,-0.969%
18,CCN(CC)CCCNC(=O)c1[nH]c(C)c(C(=O)NC2CCCCC2)c1C,12.9%
19,CC(=O)Nc1ccc(OCCC[n+]2cccc(C(=O)[O-])c2)cc1,12.5%
20,CC(C)C(=O)NC(=S)Nc1sc2c(c1C(N)=O)CCCC2,13.5%
21,O=C(NC(=S)Nc1ccccn1)c1ccc([N+](=O)[O-])cc1,-11.9%
22,CC1=NN(c2ccccc2)C(=O)/C1=C/c1ccc[nH]1,-7.74%

row,Structure (SMILES),"hERG current change (%, negative = inhibition) at 10uM"
1,CC1=NN(C(C)C)C(=O)C1,8.62%
2,CC(C)(C)NC(=O)N1CCCN(c2ccc(C(F)(F)F)cn2)CC1,-0.47%
3,CCOc1ccc(C2N(c3ccc(OC)cc3)C(=O)C3CCCN32)cc1OC (stereo not shown),-3.49%
4,Cc1ccc(C(=O)NNC(=O)CCN2C(=O)C3CCCCC3C2=O)cc1 (stereo not shown),-5.88%
5,CCCCCCCN1C(N(C)C)=NC[C@@H]1Cc1ccccc1,-80.1%
6,CC/C(CC(c1ccccc1)c1c(O)c2ccccc2oc1=O)=N\NC(N)=S (stereo not shown),2.2%
7,O=C(CCNC(=O)N1CCn2c1nc1ccccc12)NCc1ccc(F)cc1,-6.29%
8,Cc1cccc(C(=O)Oc2cc(C)[nH]c(=O)c2[N+](=O)[O-])c1,16.7%
9,O=C1OCCC1Sc1nc2ccccc2c(=O)n1Cc1ccc(F)cc1 (stereo not shown),-75.5%
10,CCCc1cc(=O)n2[nH]c(-c3ccc(C)cc3)cc2n1,-0.208%
11,O=C(O)C1CCCCC1C(=O)Nc1cc(Cl)ccc1Cl (stereo not shown),10.3%
12,Fc1ccc(CSc2ccc3nnc(-c4cccs4)n3n2)cc1,17.1%
13,Cl.OCCNc1nc(Nc2ccccc2)nc2ccccc12,-35%
14,Cc1nc2ccccn2c1C(=O)N/N=C/c1ccccc1,11.6%
15,O=C(NCc1ccco1)C1CC(=O)N(c2ccc(O)cc2)C1 (stereo not shown),-10.2%
16,Cc1ccc2c(CN3CCN(Cc4ccccc4)CC3)cc(=O)oc2c1,-78.9%
17,CCOc1ccc(-n2c(C)nnc2SCC(=O)N(CC)CC)cc1,2.63%
18,CC(=O)NC(Cc1cc(C)ccc1C)C(=O)N1CCN(C(=O)c2ccccc2Br)CC1 (stereo not shown),-0.358%
19,COc1cccc(NC(=O)CN(C)C(=O)c2cc(C3CC3)nn2-c2ccccc2)c1,-23.1%
